MEP2 TOR yeast: modulators of MEP2-GFP levels in yeast, primary screen, S. cerevisiae, multiplex flow cytometry, MLPCN library. S. cerevisiae MEP2-GFP strain, 3 h; 100% = DMSO control level. GFP response vs DMSO, % at 10 µM. hit rate 0.51% among 330,000. AID 2016, 2009;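 active = GFP response versus DMSO above a set limit, roughly screen mean plus 3 SD, cut at about 180% in these data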;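 note: median GFP fluorescence of the barcode-gated MEP2-GFP cells per well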
CIT2 TOR yeast: modulators of CIT2-GFP expression in yeast, primary screen, S. cerevisiae, GFP fusion, multiplex flow cytometry, MLPCN library; S. cerevisiae CIT2-GFP strain, 3 h; 100 means same as DMSO wells; GFP response vs DMSO, % at 10 µM; hit rate 0.065% among 320,000;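 active = GFP response relative to DMSO above a set limit, near the screen mean plus 3 SD, cut at about 150% in these data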;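 note: ratio of well median GFP fluorescence to mean of DMSO wells on the plate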
LAP4 TOR yeast: modulators of LAP4-GFP expression in yeast, primary screen, S. cerevisiae, multiplex flow cytometry, MLPCN library | GFP response vs DMSO, % at 10 µM | hit rate 0.34% among 320,000 | 3 h; median GFP as percent of DMSO wells;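 active = GFP response vs DMSO above a set limit, about the screen mean plus 3 SD, cut at about 150% in these data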
AGP1 TOR yeast: modulators of AGP1-GFP expression in yeast TOR pathway, primary screen, cell-based, multiplex flow cytometry, S. cerevisiae, MLPCN library. 3 h; GFP as percent of DMSO wells. GFP response vs DMSO, % at 10 µM. hit rate 0.02% among 320,000. AID 2066, 2009;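 active = GFP response relative to DMSO above a set limit, near screen average plus 3 SD, cut at about 150% in these data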;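 note: median GFP channel fluorescence of the gated AGP1 strain per well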
RPL19A-GFP yeast: RPL19A-GFP expression modulators in yeast, primary screen, cell-based, S. cerevisiae, multiplex flow cytometry, MLPCN | hit rate 0.3% among 330,000 | S. cerevisiae RPL19A-GFP strain, 3 h; active compounds read low | AID 2025, 2009 | percent response vs DMSO, % at 10 µM;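 active = percent response vs DMSO below 50%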;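 note: median channel GFP fluorescence of the barcoded RPL19A-GFP strain; ratio of sample median GFP to plate DMSO average so 100% = DMSO; lower means less RPL19A-GFP as with rapamycin TOR inhibition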
LAP4-GFP pick2: LAP4-GFP expression modulators in yeast, confirmation, cell-based, second cherry pick, flow cytometry; shares compounds with LAP4 TOR yeast; S. cerevisiae LAP4-GFP strain, 3 h; GFP response vs DMSO, % at 10 µM; hit rate 20% among 590; AID 2621, 2010;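 active = GFP signal as percent of the solvent control above about 150%, meaning raised reporter expression, limit read from the data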;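 note: ratio of well median GFP fluorescence to plate DMSO mean so 100% = DMSO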
MEP2 cherry2: modulators of MEP2-GFP levels in yeast, confirmation, S. cerevisiae, flow cytometry GFP, second cherry picks; shares compounds with LAP4 TOR yeast; S. cerevisiae MEP2-GFP strain, 3 h; GFP response vs DMSO, % at 10 µM; hit rate 10% among 590;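 active = GFP signal above 150% of the solvent control wells, that is a rise of more than half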;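 note: median channel GFP fluorescence of all gated yeast cells per well; ratio of median GFP to plate DMSO average so 100% = DMSO level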
RPL19A GFP CP2: RPL19A-GFP modulators in TOR pathway yeast, confirmation, cell-based, S. cerevisiae, flow cytometry, second cherry pick | S. cerevisiae RPL19A-GFP strain, 3 h; active compounds read low; 100% means same as DMSO wells | hit rate 3% among 590 | GFP response vs DMSO, % at 10 µM | shares compounds with LAP4 TOR yeast;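 active = under 65% GFP response relative to DMSO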;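 note: median GFP channel fluorescence per well over the all cells gate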
CIT2 GFP CP2: modulators of CIT2-GFP expression in yeast, confirmation, flow cytometry, second cherry pick, single plex; shares compounds with LAP4 TOR yeast; S. cerevisiae CIT2-GFP strain, 3 h; DMSO control wells read 100%; GFP response vs DMSO, % at 10 µM; hit rate 8% among 590; AID 2624, 2010;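 active = GFP response vs DMSO above about 150%, limit read from the data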;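 note: median green fluorescence per well over all gated yeast cells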
AGP1 GFP CP2: AGP1-GFP expression modulators, hit retest, confirmation, cell-based, flow cytometry, S. cerevisiae, cherry pick set 2 | 590 tested, under 10 active | percent response vs DMSO, % at 10 µM | S. cerevisiae AGP1-GFP strain, 3 h | shares compounds with LAP4 TOR yeast;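 active = over 150 percent of DMSO response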;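 note: median GFP channel fluorescence over all cells without mother daughter split; sample median GFP divided by mean DMSO control so 100% equals DMSO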
s288c autofluor: compound autofluorescence in yeast s288c, dose response, artefact control for yeast TOR pathway GFP screen, s288c strain. shares compounds with LAP4 TOR yeast. 610 tested, under 10 active. S. cerevisiae s288c, 520 nm autofluorescence, flow cytometry, 3 h; active compounds read high; zero means same as solvent-only cells. fluorescence change (kMESF span) at 33 µM;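 active = fluorescence span over the dose series, or activity score, above about 33, limit read from the data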
s288c autofl DR: autofluorescence of compounds in yeast s288c, dose response, artefact control for yeast TOR pathway GFP screen, primary hits, KU SAR, s288c parental | S. cerevisiae s288c parental, compound autofluorescence, flow cytometry, 3 h | fluorescence change (span) at 33 µM | AID 488829, 2010 | shares compounds with LAP4 TOR yeast | 110 tested, under 10 active;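 active = fluorescence change span, or the activity score built from it, above 25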
TORC1 bypass: wild-type yeast growth inhibition sparing TORC1 bypass cells, mechanism study for yeast TOR pathway GFP screen, BY4741 wild type, TORC1 bypass strain | shares compounds with LAP4 TOR yeast | S. cerevisiae BY4741 spot growth rating, 48-72 h; active compounds read low | growth rating (0-3) at 30 µM | 120 tested, under 10 active | AID 504456, 2011;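 active = growth rating at most 1 for wild type yeast while the TORC1 bypass strain still grows fully, rated 3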
Active calls of the source: *; . = not tested or not shown; + = active, no number. Hits are enriched below; roughly 0.93% of the tested compounds scored in any of these assays.

SMILES	MEP2 TOR yeast	CIT2 TOR yeast	LAP4 TOR yeast	AGP1 TOR yeast	RPL19A-GFP yeast	LAP4-GFP pick2	MEP2 cherry2	RPL19A GFP CP2	CIT2 GFP CP2	AGP1 GFP CP2	others
O=C(Cc1ccc(Cl)cc1)NNC(=S)NC(=O)c1cccs1	104	108	199*	113	109	.	.	.	.	.	s288c autofluor=1.1
CC(C)CN(C(=O)CCCSc1nc2ccccc2[nH]1)c1c(N)n(Cc2ccccc2)c(=O)[nH]c1=O	103	104	104	107	100	.	.	.	.	.
COCCn1c(SC(C)C(=O)NCC2CCCO2)nc2sc3c(c2c1=O)CCC3 (stereo not given)	104	100	100	99	92	.	.	.	.	.
CCOC(=O)c1c(NC(=O)CC2Nc3cc(C)c(C)cc3NC2=O)sc(C)c1C (stereo not given)	105	102	97	101	97	.	.	.	.	.
C/C(=N\Nc1ncnc2sc(C)c(C)c12)c1ccccn1	+	+	869*	203*	183	.	.	.	.	.	s288c autofluor=94*
COc1ccc([C@]2(C(C)C)ON(c3ccccc3C(F)(F)F)C2=O)cc1	95	92	107	94	96	114	106	101	114	108	s288c autofluor=-0.1
CCCOc1ccc(C(=O)NNC(=S)NC(=O)CC)cc1	107	81	259*	87	89	.	.	.	.	.	s288c autofluor=1.4;s288c autofl DR=0.93;TORC1 bypass=3
O=C(Nc1ccc(F)c(F)c1)C1CCCN1S(=O)(=O)c1ccc(F)cc1 (stereo not given)	105	101	105	101	105	.	.	.	.	.
O=C1NC(=S)N/C1=C\c1ccccc1OCc1ccc(C(=O)O)cc1	104	91	103	104	109	.	.	.	.	.
Cc1c(Cl)cccc1NC(=O)CN1CCC(NC(=O)C2CCCCC2)CC1	108	103	105	104	100	.	.	.	.	.
O=C(Cc1cccs1)NNC(=S)NCc1ccc(Cl)cc1	92	103	96	98	92	.	.	.	.	.
Cc1c(NC(=O)COC(=O)/C=C/c2cccc(Br)c2)c(=O)n(-c2ccccc2)n1C	97	101	97	98	102	.	.	.	.	.
Cc1ccc(-n2[nH]c(C)c(C=Nc3ccc(S(=O)(=O)Nc4nccs4)cc3)c2=O)c(C)c1	107	.	88	98	86	.	.	.	.	.
CCCS(=O)(=O)Nc1cccc(-c2ccc3nnc(C)n3n2)c1	100	96	75	99	93	.	.	.	.	.
O=C1C(Cl)=C(Nc2ccccc2O)C(=O)N1CCc1ccccc1	104	98	99	97	103	.	.	.	.	.	s288c autofluor=0.4
COc1cccc(N=Cc2nc(-c3ccccc3)oc2OC(C)=O)c1	89	.	.	.	99	.	.	.	.	.	s288c autofluor=-0.2
CNc1nc(N)c([N+](=O)[O-])c(Nc2ccc(F)cc2)n1	.	.	.	.	.	.	.	.	.	.	s288c autofl DR=0.42;TORC1 bypass=3
CN(C)c1ccc(/C=C/c2cc[n+]([O-])cc2)cc1	130	108	109	104	102	.	.	.	.	.
CCCc1cc(N2CCN(c3ccccn3)CC2)n2nc(C)c(-c3ccccc3)c2n1	103	101	103	101	101	.	.	.	.	.	s288c autofluor=0
Cc1cc(NC(=O)CSc2nnc(Nc3ccccc3)s2)no1	102	101	99	102	100	.	.	.	.	.
COCc1nc(-c2cc(OC)c(OC)c(OC)c2)no1	793*	99	109	23	25*	104	105	101	98	100
CC(=O)c1c(C)[nH]c(C(=O)OCc2nnc(-c3ccc([N+](=O)[O-])cc3)o2)c1C	91	90	95	90	95	.	.	.	.	.
Cc1cc(-c2cc(C(=O)NCc3ccccc3)on2)nc(NCC2CC2)n1	113	96	109	100	100	102	97	98	100	98
Cc1cc(NC(=O)CN(C)C)c([N+](=O)[O-])cc1C	108	105	102	93	116	.	.	.	.	.
CNc1nc(N)c([N+](=O)[O-])c(NCC2CCCO2)n1 (stereo not given)	97	97	105	96	96	.	.	.	.	.	s288c autofl DR=0.06;TORC1 bypass=3
SMILES	MEP2 TOR yeast	CIT2 TOR yeast	LAP4 TOR yeast	AGP1 TOR yeast	RPL19A-GFP yeast	LAP4-GFP pick2	MEP2 cherry2	RPL19A GFP CP2	CIT2 GFP CP2	AGP1 GFP CP2	others
CC(C)[C@]1(c2ccc(Cl)cc2)ON(c2ccccc2C(F)(F)F)C1=O	99	106	107	100	96	102	94	101	106	100	s288c autofluor=-0.1
CS(=O)(=O)c1ccc(Sc2nc3ccccc3s2)c([N+](=O)[O-])c1	100	100	99	96	100	.	.	.	.	.
C=CCN1C(=O)/C(=C/c2ccc(-c3ccc(F)cc3)o2)SC1=S	99	96	163*	83	102	169*	131	99	111	102	s288c autofluor=1.2
CC(=O)c1cc2c(cc1NS(=O)(=O)c1ccccc1C)OCO2	101	97	92	92	99	.	.	.	.	.
CC(NC(=O)c1cccs1)c1n[nH]c(=S)n1C (stereo not given)	99	112	83	86	106	.	.	.	.	.
Cc1csc(SCC(=O)NC(=O)C2CCCCC2)n1	91	96	110	101	98	.	.	.	.	.
C=CC[C@H](CC(=O)N(CCO)Cc1ccccc1)C(=O)NCCOC(=O)[C@@H](CC=C)CC(=O)OC(C)(C)C	103	121	110	116	121	.	.	.	.	.
